# Bioassay records from PubChem BioAssay.
# In the library only some 6.7% were active in any assay of this set; here they are far more common.
# KB-3-1 tox = kills parental KB-3-1 adenocarcinoma cells | KB-3-1 viability, CellTiter-Glo ATP luminescence, 72 h | Potency, µM (doses to about 46.1 µM), most hits filed as cytotoxic | 400,000 tested, 1.4% active | AID 1347075; note: nearly all actives have a fitted effect of over 60% in size
#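 72 h, 37 °C compound treatment of KB-3-1 parental cells; CellTiter-Glo added, 10 min, luminescence read. Data corrected against DMSO-only plates and normalized before curve fitting.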
# KB-V1 cytotox = kills drug-selected multidrug resistant KB-V1 cells. KB-V1 MDR cells viability, CellTiter-Glo, 72 h. Potency, µM (highest dose often 46.1 µM), hits mostly cytotoxic. 400,000 tested, 3.4% active. AID 1347076; note: nearly all actives have a fitted effect of over 60% in size
#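 Cytotoxicity via CellTiter-Glo luminescence after 72 h compound exposure at 37 degrees C. Cells: drug-selected KB-V1 line, DMEM phenol-red free plus 10% FBS. Compounds tested at multiple concentrations; normalized data fitted to concentration-effect curves.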
# SW480 rerep = induces DNA re-replication in SW480 colon adenocarcinoma cells; SW480 DNA re-replication, Hoechst DNA content imaging, 48 h; Potency, µM (doses to about 46.1 µM), actives largely listed as activators; 340,000 tested, 1.8% active; note: nearly all actives have a fitted effect of over 55% in size
#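 Hoechst fluorescence of nuclei (405 nm excitation, 500-530 nm emission) measured by plate-scanning imager after 48 hr compound exposure at 37 C; re-replication scored as increased number of nuclei with elevated intensity.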
# MCF10A rerep = inducers of DNA re-replication in MCF 10A breast cells | MCF 10A DNA re-replication, Hoechst nuclear intensity, 48 h | Potency, µM (top dose mostly 46.1 µM), hits mostly activators | 350,000 tested, 2.9% active; note: nearly all actives have a fitted effect of over 50% in size
# PINK1 expr mod = modulators of PINK1 expression. AID 624263. 410,000 tested, 0.2% active. PINK1 immunofluorescence, high-content cytometry, 24 h. Potency, µM (series often up to 76.6 µM), most hits filed as activators; active = well fitted activation curve with a large enough effect; inconclusive = small, poorly fitted or top-dose-only effect; cell line not stated here; note: nearly all actives have a fitted effect of over 65% in size
#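 Decision-based qHTS: stable cells, 24 h exposure to five compound concentrations, CCCP as control. Fixed cells stained for PINK1 plus nuclear, mitochondrial and cell markers, cytometer read.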
# Numbers stand for hits; 0 = inactive; ? = inconclusive; - = no result given. Unless noted, calls come from the whole dose curve; as a rule, active = well fitted curve in the direction sought with a large enough effect; inconclusive = small, poorly fitted or top-dose-only effect, or another doubt; inactive = no such curve, though single readings can be large; an effect the other way counts as inactive or inconclusive.
SMILES,KB-3-1 tox,KB-V1 cytotox,SW480 rerep,MCF10A rerep,PINK1 expr mod
O=C(OCc1ccc(Br)cc1)c1cc([N+](=O)[O-])ccc1N1CCOCC1,5.8µM,1.3µM,-,-,0
CCCC(=O)NC(=S)Nc1cccc(Cl)c1N1CCCC1,0,0,?,18µM,0
Cc1nc(NC(=O)C(C)(C)C)sc1C(=O)Cn1cc(CCCC#N)nn1,0,0,-,-,0
CCOCCCn1c(=N)c(C(=O)NCc2ccccc2)cc2c(=O)n3ccccc3nc21,0,0,-,-,0
O=C(Nc1ccc(F)cc1)C(CCc1ccccc1)N1CCN(Cc2c(F)cccc2Cl)CC1 (configuration not stated),0,?,-,-,-
CC(C(=O)Nc1ccc(Cl)cc1)c1ncc(C(F)(F)F)cc1Cl (configuration not stated),0,25.9µM,?,?,0
Cc1ccc(CNC(=O)CN2CCN(c3ccc(F)cc3)CC2)cc1,0,0,0,0,0
COc1cc2c(cc1O)CC[C@@H]1[C@@H]2CC[C@]2(C)[C@@H](O)CC[C@@H]12,1.6µM,5.8µM,3.3µM,?,0
COc1ccc2cc(CNCCOCCOCCNCc3ccc4cc(OC)ccc4c3)ccc2c1,7.31µM,9.2µM,0,7.31µM,0
O=C1CC(N(CCc2ccccc2)C(=S)Nc2ccccc2)C(=O)N1c1ccc(F)cc1 (configuration not stated),?,0,0,18µM,?
Cc1cccc(NC(=O)c2ccc(N(Cc3ccccc3)S(C)(=O)=O)cc2)c1,0,?,-,-,0
Fc1cccc(Cc2c(-c3ccccc3)nc3c4ccccc4ccn23)c1,0,?,-,-,0
CCc1ccc(-n2c(SCC(=O)NC(C)CC)nc3n[nH]c(C)c3c2=N)cc1 (configuration not stated),-,-,-,-,0
COc1ccc(C(=O)Nn2c(SCC(=O)c3ccc(Cl)cc3)nc3ccccc3c2=O)cc1,0,5.8µM,0,0,0
O=C(Nc1ccc(Cl)cc1)c1csc(-c2ccccc2)n1,0,?,0,23µM,0
CCc1nc2sc3ccccc3c(=O)c2c(=O)n1CCOC,0,0,0,0,0
S=C(NCc1ccc(Cl)cc1)NC1CCN(Cc2ccccc2)CC1,?,16µM,16µM,?,0
Cc1nnc(SCc2nnc(-c3cccs3)o2)n1C1CCCCC1,0,?,0,0,0
COc1cccc2c3cccc(OC)c3c3[nH]cnc3c12,?,?,?,20.6µM,0
Cc1cc2c(cc1C)-n1c(-c3ccccc3)c3c(=O)n(C)c(=O)n(C)c3c1C(c1ccco1)N2 (configuration not stated),0,?,-,-,0
Oc1ccc2ccccc2c1/C=N/Nc1nnc(-c2ncc[nH]2)c2ccccc12,?,?,0.65µM,?,0
COC(=O)Nc1ccc2ccc3c(NC(=O)OC)ccc4ccc1c2c43,-,-,?,20.6µM,0
Cc1ccc(NC(=O)c2cc(S(=O)(=O)Nc3ccc(C)cc3)cs2)cc1,?,4.1µM,?,0,?
Cc1ccccc1C(=O)Nc1nnc(CC(=O)N/N=C/c2ccco2)s1,0,0,0,0,0
COc1ccc(CCNC(=O)CSc2ccc3ccccc3c2)cc1OC,0,23µM,0,0,0
SMILES,KB-3-1 tox,KB-V1 cytotox,SW480 rerep,MCF10A rerep,PINK1 expr mod
COc1ccc(C(=O)NCCCN=C2NS(=O)(=O)c3ccccc32)cc1,0,0,0,0,0
O=C(NCCc1ccccn1)C1CC12CCN(C(=O)c1cccc(C(F)(F)F)c1)CC2 (configuration not stated),-,-,-,-,0
COc1cc(CSc2nnnn2-c2ccc(C)cc2)cc(OC)c1OC,10.3µM,2.06µM,0,0,-
COc1ccc(N/C=C2/Sc3ccccc3NC2=O)cc1,0,0,0,0,0
CCOc1ccc(-c2nnc3sc(COc4ccc(Cl)cc4)nn23)cc1,0,0,0,0,0
CCOC(=O)N1CCN(c2c(NCCN3CCN(Cc4ccccc4)CC3)c(=O)c2=O)CC1,0,0,0,0,0
O=C1NC(=Nc2ccccc2)SC1(CO)CO,0,0,0,0,0
CN(Cc1ccccc1)C(=O)c1[nH]cnc1C(=O)Nc1ccc(Br)cc1F,16µM,?,-,-,0
COc1ccc(-c2n[nH]c(C)c2-c2cnn(-c3ccccc3)c2)c(O)c1C,?,?,14.6µM,?,0
COc1ccccc1[C@@H]1C(c2ccccc2)=NN(c2ccc(Br)cc2)[C@H]1C(=O)N1CCOC1=O,0,0,?,3.3µM,0
COc1ccc(-c2nc(-c3ccc(NC(=O)c4ccc(Br)o4)cc3)no2)cc1OC,0,0,0,2.59µM,0
COCCn1c(C2CCCCC2)nc2sc3ccccc3c(=O)c2c1=O,0,4.1µM,0,0,0
Cc1ccc(C)c(-c2cc(C(=O)NCc3cccs3)c3ccccc3n2)c1,0,12µM,?,?,0
O=C(NCc1cccs1)C1CC(c2ccc(Cl)cc2)=NO1 (configuration not stated),?,?,?,9.2µM,0
Cc1cccc(NC(=O)CCCN2C(=S)NC(C)(C)CC2C)c1C (configuration not stated),0,0,0,0,0
Cc1cccc(/C=C/C(=O)c2ccc([N+](=O)[O-])o2)c1,?,0,?,11.6µM,0
Cc1cccc(NC(=S)NNC(=O)c2cc3c(s2)CCC(C)C3)c1C (configuration not stated),0,?,0,16µM,0
CC1CCCN(C(=O)c2ccc(NC(=O)CC3SC(N4CCCC4)=NC3=O)cc2)C1 (configuration not stated),0,?,0,0,0
COc1ccc(CNC(=O)Cn2ncc3c([nH]c4ccccc43)c2=O)cc1,0,0,-,-,0
Cc1ccc(CN2CCC(c3cc(-c4cccs4)n[nH]3)CC2)cc1,0,?,0,?,0
O=C1C=C(Nc2ccc(Cl)cc2Cl)CC(c2ccco2)C1 (configuration not stated),6.51µM,7.31µM,16.4µM,?,0
Cc1ccc(C)c(NC(=O)COC(=O)c2ccc3c(c2)OCCO3)c1,0,0,0,0,0
N#C/C(=N\Nc1ccc(Cl)cc1)C(=N)N1CCCCCC1,0,0,0,0,0
COc1cccc(-c2c(C#N)c(N)nc3c2c(C)nn3-c2ccccc2)c1O,0,0,0,?,0
